# Reference: PubChem BioAssay (NCATS)
# Records with an inconclusive call do not appear. Entries that show only a call come without a potency. Unmarked numbers belong to inactive results. Activity calls are given as the source filed them. The call rests on the fitted dose curve; in most records, active means well fitted curve in the direction sought with a large enough effect; inconclusive means small, poorly fitted or top-dose-only effect, or another doubt; inactive means no such curve, though single readings can be large; an effect the other way counts as inactive or inconclusive. Residues, ends and D or L forms follow the SMILES beside them. *: point of attachment. Cbz = O=C(OCc1ccccc1)*
# Columns and labels:
# [1] = biological target: Calcium and integrin-binding protein 1 (Homo sapiens) (UniProt Q99828); test: Primary qHTS for Identification of Calcium Integrin Binding Protein 1 (CIB1) Competitor (AID 1508620);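 further: GST tagged CIB1 binding a fluorescein labelled alphaIIb integrin peptide tracer; top concentration of the series differs between compounds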
# Method in brief: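 CIB1-GST (1 uM final) and compound incubated 15 min at room temperature before adding FITC-alphaIIb peptide tracer (100 nM final). Competition for binding read by fluorescence polarization (ex 480, em 540) after another 15 min at room temperature.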
# [2] = qHTS to identify inhibitors of the type 1 interferon - major histocompatibility complex class I in skeletal muscle: primary screen against the NCATS Mechanism Interrogation Plate v5.0 (MIPE) Libary (AID 1347411); further: potency means the concentration at half of the fitted maximal effect; nearly all actives have a fitted effect of over 65% in size
# Method in brief: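 HLA-B HiBit myoblasts, dexamethasone-free medium + 4 ng/ml IFN-b, 24 h compound, 11-pt 1:3 from 46 uM final. Readout: Nano-Glo HiBiT lytic luminescence after 10 min lysis, RT.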
# [3] = Primary qHTS for small molecule stabilizers of the endoplasmic reticulum resident proteome: Secreted ER Calcium Modulated Protein (SERCaMP) assay (AID 1508630)
# Method in brief: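 The SH-SY5Y reporter protocol was run at 3 concentrations up to 38.3 uM (primary) or 11 concentrations (follow-up): 16 h compound, 100 nM thapsigargin for 4 h, then extracellular luciferase luminescence.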
# Calcium and integrin-binding protein 1 (Homo sapiens), sequence (Q99828 whole entry, looked up): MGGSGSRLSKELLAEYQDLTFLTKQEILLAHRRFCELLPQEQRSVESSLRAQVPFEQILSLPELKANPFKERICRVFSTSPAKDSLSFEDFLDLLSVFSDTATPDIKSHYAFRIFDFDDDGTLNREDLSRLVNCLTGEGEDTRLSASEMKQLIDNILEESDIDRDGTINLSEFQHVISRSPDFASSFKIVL
smiles,measurement,setting,value
CN(N=O)C(=O)N[C@H]1C(O)OC(CO)[C@@H](O)[C@H]1O (stereo partly specified),Potency,[1],inactive
CC(C)C[C@@H](C=O)NC(=O)[C@H](CC(C)C)NC(=O)[C@H](CC(C)C)NC(=O)OCc1ccccc1 (Cbz-Leu-Leu-Leu-aldehyde),Potency,[2],2080 nM (active)
same,outcome,[3],inactive
CCN(CC)CCNC(=O)c1c(C)[nH]c(C=C2C(=O)Nc3ccc(F)cc32)c1C,Potency,[1],inactive
CC[C@H]1OC(=O)[C@H](C)[C@@H](O[C@H]2C[C@@](C)(OC)[C@@H](O)[C@H](C)O2)[C@H](C)[C@@H](O[C@@H]2O[C@@H](C)C[C@H](N(C)C)[C@@H]2O)[C@](C)(O)C[C@@H](C)C(=O)[C@H](C)[C@@H](O)[C@]1(C)O,Potency,[1],inactive
CCCCCCCCCCCCCCCC(=O)OC[C@@H](NC(=O)C(Cl)Cl)[C@H](O)c1ccc([N+](=O)[O-])cc1,Potency,[1],inactive
CCN1CCN(C(=O)N[C@H](C(=O)N[C@@H]2C(=O)N3C(C(=O)O)=C(CSc4nnnn4C)CS[C@@H]23)c2ccc(O)cc2)C(=O)C1=O,"activity change, negative = inhibition",[1],-3.53% [at 12.4 µM]
Oc1cc(-c2nc(-c3ccccc3)[nH]c2-c2ccncc2)ccc1Cl,Potency,[2],16500 nM (active)
same,Potency,[1],inactive
same,outcome,[3],inactive
OCCN1C[C@H](O)[C@@H](O)[C@H](O)[C@@H]1CO,Potency,[1],inactive
COc1cc2c(Nc3ccc(Cl)c(Cl)c3F)ncnc2cc1OCC1C[C@@H]2CN(C)C[C@H]2C1,Potency,[1],inactive
Cc1ncc(-c2ccnc(Nc3ccc(S(C)(=O)=O)cc3)n2)n1C(C)C,Potency,[2],1170 nM (active)
same,Potency,[1],inactive
same,outcome,[3],inactive
CNC(=O)c1ccc(Nc2cc(Nc3ccccc3S(=O)(=O)C(C)C)c3cc[nH]c3n2)nc1,Potency,[1],inactive
